Some test systems named below: HCT-15 colon; HT29 colon; SNB-75 CNS; U251 CNS; PC-3 prostate; SK-MEL-5 melanoma; UACC-62 melanoma; LOX IMVI melanoma; SK-MEL-28 melanoma; SNB-19 CNS.
What all share (assay): NCI-60 one-dose screen, 48 h (100 = growth as untreated, 0 = no growth, -100 = all killed)
Holding throughout (details): 10 µM unless noted

Where “and” joins values, the source holds several entries; their conditions need not be identical. Equal entries are not always repeated. Compounds without any hit were thinned out: in the full panel of roughly 83,000, 20% have a hit.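 Method: cells in 96-well plates; compound added at one concentration; 48 h incubation; percent growth measured; values under 10 scored active.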 Calls of active or inactive are those of the source.

As for `COc1c(B(O)O)cc(F)cc1-c1nc2ccc3[nH]ncc3c2c2c1COCC2`, the growth is 99.4% (inactive) with HCT-15 colon; 74.2% (inactive) in the experiment with HT29 colon; 0.778% (active) in the experiment on SNB-75 CNS; 45.4% (inactive) in the experiment on U251 CNS; 83.1% (inactive) in the experiment on PC-3 prostate; 64.6% (inactive) with SK-MEL-5 melanoma. Also, the growth with UACC-62 melanoma was 68.2% (inactive); in the experiment with LOX IMVI melanoma, 24.2% (inactive); in the experiment on SK-MEL-28 melanoma it was 61.9% (inactive).

On to `O=C(CCl)Nc1ccc(C(=O)/C=C/c2cc3ccccc3nc2Cl)cc1`, for which the growth was -85.4% (active) and 19.7% (inactive) with HCT-15 colon; 51.2% (inactive) and 68% (inactive) in the experiment on SNB-75 CNS; -80% (active) and 46.6% (inactive) with SNB-19 CNS; -83.8% (active) and 39.7% (inactive) with U251 CNS; 11.1% (inactive) and 56.4% (inactive) with PC-3 prostate; -78.4% (active) and 62.4% (inactive) in the experiment with SK-MEL-5 melanoma. Also, the growth in the experiment on UACC-62 melanoma is -33.3% (active) and 12.9% (inactive); in the experiment with LOX IMVI melanoma, -97.9% (active) and 3.63% (active); in the experiment with SK-MEL-28 melanoma, -69.5% (active) and 46.2% (inactive).

In the case of `N#CC1=C(c2ccco2)Nc2c(c(-c3ccccc3)nn2-c2ccccc2)C12C(=O)Nc1ccc(Cl)cc12` (stereo unspecified), the growth with HCT-15 colon was 30.4% (inactive); in the experiment with HT29 colon, 41.9% (inactive); in the experiment on SNB-75 CNS, -56.4% (active); in the experiment on U251 CNS, -21.7% (active); in the experiment with PC-3 prostate, -41% (active); with SK-MEL-5 melanoma it was 50.4% (inactive). Moreover, the growth is 37.4% (inactive) with UACC-62 melanoma, 2.55% (active) with LOX IMVI melanoma and 45.6% (inactive) with SK-MEL-28 melanoma.

As for `CS(=O)(=O)Nc1cncc(-c2ccc3ncnc(NCc4ccccc4)c3c2)c1`, the growth is 64.3% (inactive) with HCT-15 colon; 65.1% (inactive) with HT29 colon; 5.11% (active) in the experiment with SNB-75 CNS; 22.1% (inactive) in the experiment on U251 CNS; 42.1% (inactive) in the experiment on PC-3 prostate; -82.9% (active) in the experiment on SK-MEL-5 melanoma. Moreover, the growth in the experiment with UACC-62 melanoma is 29.2% (inactive); in the experiment with LOX IMVI melanoma, 35.9% (inactive); with SK-MEL-28 melanoma it was 40.3% (inactive).

Take `CN1C(=O)/C(=C/c2ccco2)S/C1=N/c1nccs1`: the growth is 93.8% (inactive) with HCT-15 colon; 103% (inactive) in the experiment on HT29 colon; 97.4% (inactive) in the experiment with SNB-75 CNS; 111% (inactive) with U251 CNS; 98.1% (inactive) with PC-3 prostate; 98.9% (inactive) in the experiment with SK-MEL-5 melanoma. Further, the growth with UACC-62 melanoma was 86.7% (inactive); with LOX IMVI melanoma, 97.7% (inactive); in the experiment with SK-MEL-28 melanoma, 112% (inactive).

Turning to `CC[C@@]12CC(C(=O)OC)=C3Nc4cc5c(cc4[C@@]34CCN(C[C@H]3O[C@H]31)[C@@H]24)[C@@H]1[C@H](O5)[C@@H](O)[C@@]2(CC)CC(C(=O)OC)=C3Nc4cc(O)ccc4[C@@]34CCN1[C@@H]24`, the growth in the experiment with HCT-15 colon is -51.6% (active); in the experiment on HT29 colon it was -14% (active); in the experiment with SNB-75 CNS, -34.4% (active); with U251 CNS it was -57.5% (active); with PC-3 prostate, 15.9% (inactive); with SK-MEL-5 melanoma, -90.2% (active). The growth is -57.8% (active) in the experiment on UACC-62 melanoma, -84.4% (active) with LOX IMVI melanoma and -47.3% (active) in the experiment on SK-MEL-28 melanoma.

For the compound `Nc1nc2cc(-c3ccc4ncnc(NCc5ccccc5)c4c3)ccc2o1`, the growth was 14.1% (inactive) in the experiment with HCT-15 colon; 37.2% (inactive) with HT29 colon; -83.9% (active) in the experiment on SNB-75 CNS; 9.55% (active) in the experiment on U251 CNS; 25.2% (inactive) in the experiment with PC-3 prostate; 0.196% (active) in the experiment on SK-MEL-5 melanoma. Moreover, the results for the growth in the experiment with UACC-62 melanoma, with LOX IMVI melanoma and in the experiment on SK-MEL-28 melanoma were 77.1% (inactive), -86.1% (active) and 10.7% (inactive), respectively.

Turning to `S=C(Nc1ccccc1)Nc1ccc(OCc2nc3ccc(Cl)cc3[nH]2)cc1`, the growth was 67.9% (inactive) in the experiment with HCT-15 colon; 89.4% (inactive) with SNB-75 CNS; 89.1% (inactive) in the experiment on SNB-19 CNS; 82.6% (inactive) with U251 CNS; 77.8% (inactive) in the experiment on PC-3 prostate; 82.8% (inactive) with SK-MEL-5 melanoma. The growth in the experiment on UACC-62 melanoma is 77.3% (inactive); in the experiment on LOX IMVI melanoma, 36.3% (inactive); in the experiment with SK-MEL-28 melanoma, 87.9% (inactive).

`O=C(N/N=C/c1c[nH]c2ccccc12)Nc1ccc(F)c(Cl)c1`: the growth is 20.2% (inactive) in the experiment with HCT-15 colon; 48% (inactive) in the experiment on SNB-75 CNS; 73.4% (inactive) in the experiment with SNB-19 CNS; 42.2% (inactive) with U251 CNS; 43.3% (inactive) in the experiment with PC-3 prostate; 34% (inactive) with SK-MEL-5 melanoma. For the same compound, the values for the growth with UACC-62 melanoma, with LOX IMVI melanoma and with SK-MEL-28 melanoma were 48.6% (inactive), 4.2% (active) and 58.8% (inactive), respectively.

Regarding `COc1ccc2[nH]c(O)c(N=Nc3nc(-c4ccc(C#N)cc4)cs3)c2c1`, the growth with HCT-15 colon is 68% (inactive); in the experiment on HT29 colon, 79.1% (inactive); with SNB-75 CNS it was -3.1% (active); in the experiment with U251 CNS, 15.2% (inactive); in the experiment on PC-3 prostate, 85.7% (inactive); in the experiment on SK-MEL-5 melanoma, 53.7% (inactive). The values for the growth with UACC-62 melanoma, with LOX IMVI melanoma and with SK-MEL-28 melanoma were 72.7% (inactive), 37.6% (inactive) and 68.9% (inactive), respectively.

Regarding `Cc1[nH]nc2ccc3nc(-c4cnn(CCO)c4)c4c(c3c12)CCCC4`, the growth in the experiment with HCT-15 colon was 23.3% (inactive); in the experiment on HT29 colon, 31.3% (inactive); in the experiment with SNB-75 CNS it was 31.9% (inactive); in the experiment on U251 CNS, 57.2% (inactive); in the experiment with PC-3 prostate, 40.4% (inactive); in the experiment on SK-MEL-5 melanoma, 31.7% (inactive). Besides, the growth with UACC-62 melanoma was 34.8% (inactive); in the experiment with LOX IMVI melanoma it was 25.1% (inactive); in the experiment on SK-MEL-28 melanoma, 75.6% (inactive).

Regarding `Oc1ccc(Cl)c(Nc2nc(SCCN3CCOCC3)nc3c2cnn3CC(Cl)c2ccc(Br)cc2)c1` (stereo unspecified), the growth is 8.41% (active) in the experiment with HCT-15 colon; 6.18% (active) in the experiment with HT29 colon; 11.5% (inactive) with SNB-75 CNS; 23.9% (inactive) in the experiment with U251 CNS; 14.5% (inactive) in the experiment with PC-3 prostate; 16.6% (inactive) in the experiment on SK-MEL-5 melanoma. The growth in the experiment on UACC-62 melanoma is 39.9% (inactive); with LOX IMVI melanoma it was -59.3% (active); in the experiment with SK-MEL-28 melanoma it was 32% (inactive).

Take `COc1cc(C=O)ccc1OC(=O)c1cc(-c2ccc(C)cc2)n(-c2ccc(S(C)(=O)=O)cc2)n1`: the growth with HCT-15 colon is 96.7% (inactive); in the experiment on HT29 colon, 113% (inactive); in the experiment with SNB-75 CNS, 104% (inactive); with U251 CNS, 100% (inactive); with PC-3 prostate, 100% (inactive); in the experiment on SK-MEL-5 melanoma, 100% (inactive). Besides, the growth in the experiment on UACC-62 melanoma is 91.4% (inactive); in the experiment with LOX IMVI melanoma, 98.8% (inactive); in the experiment with SK-MEL-28 melanoma, 113% (inactive).

`COc1cc2cc(C(=O)N3C[C@@H](CCl)c4c3cc(OC(=O)N(C)CCSSCCN3CCOCC3)c3ccccc43)[nH]c2c(OC)c1OC`: the growth in the experiment on HCT-15 colon is -11.1% (active); in the experiment with HT29 colon it was -10% (active); in the experiment on SNB-75 CNS, -74.6% (active); in the experiment on U251 CNS it was -24.1% (active); in the experiment with PC-3 prostate, -12.2% (active); in the experiment on SK-MEL-5 melanoma it was -46.5% (active). Also, the results for the growth in the experiment on UACC-62 melanoma, in the experiment with LOX IMVI melanoma and with SK-MEL-28 melanoma were -80.3% (active), -69.2% (active) and -60.7% (active), respectively.

For the origin of these results see PubChem BioAssay (NCI).
